# PubChem BioAssay (EPA / NIEHS)
# Inconclusive results are not listed. Activity calls are given as the source filed them. How the source made its calls: active means hit-call score of the fitted dose curve at least 0.9, where 1 is the maximum; inconclusive means response in the unintended direction; inactive means score below 0.9.
# Assay: Tanguay_ZF_120hpf_SOMI_legacy: (Legacy) Oregon State University Tanguay Lab 120 Hour Post-fertilization zebrafish Assay for Somite Malformation (AID 2283647)
# How it was run: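 Binary somite-defect scoring at 120 hpf, omitted for embryos that died, in wild-type (Tropical 5D) zebrafish with chorion removed by pronase at 4 hpf; static exposure began 6 hpf, single embryos per well, 28C, 0.64% DMSO; fitted positive versus DMSO.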
row,Compound,outcome
1,CC1=C(C)S(=O)(=O)CCS1(=O)=O,inactive
2,Cc1cn([C@H]2C=C[C@@H](CO)O2)c(=O)[nH]c1=O,inactive
3,O=C(N[C@@H](c1ccccc1)[C@@H]1CCCCN1)c1cccc(C(F)(F)F)c1Cl,inactive
4,CCCCCCCCCCCCCCCCO,inactive
5,CC(N)=O,inactive
6,CCCCCCC(CCCCCCCCCCC(=O)OCC(COC(C)=O)OC(C)=O)OC(C)=O (stereo not given),inactive
7,CC(=O)S[C@H](C(=O)N[C@H]1Cc2ccccc2[C@H]2CCC[C@@H](C(=O)O)N2C1=O)C(C)C,inactive
8,CCCCCCC(C=O)=Cc1ccccc1,inactive
9,CC(C)(C)c1ccccc1,inactive
10,O=C(NS(=O)(=O)/C=C/c1cccs1)c1ccc(F)cc1Br,inactive
11,CC(=O)O[C@]1(C(C)=O)CC[C@H]2[C@@H]3C=C(Cl)C4=CC(=O)[C@@H]5C[C@@H]5[C@]4(C)[C@H]3CC[C@@]21C,inactive
12,CS(=O)(=O)c1ccc([C@@H](C[C@H]2CCC(=O)C2)C(=O)Nc2cnccn2)cc1Cl,inactive
13,CN(C)CCCN(C)CCCN(C)C,inactive
14,CN(C)C(=O)NC1(c2ccccc2)CCN(CC[C@@]2(c3ccc(F)c(F)c3)CN(C(=O)c3ccccc3)CCO2)CC1,inactive
15,O=[Si]=O,inactive
16,Cc1cc(SC2=C(O)C[C@@](CCc3ccc(N)cc3)(C(C)C)OC2=O)c(C(C)(C)C)cc1CO,inactive
17,CCCCCCCCCC[N+](C)(C)[O-],inactive

# Assay: Tanguay_ZF_120hpf_PFIN_legacy: (Legacy) Oregon State University Tanguay Lab 120 Hour Post-fertilization zebrafish Assay for Pectoral Fin Malformation (AID 2283648);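 further: each larva judged yes or no for fin defect by brightfield with dead larvae skipped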
# How it was run: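 Scoring of pectoral fin malformation was binary, made at 120 hpf on larvae exposed statically from 6 hpf after enzymatic chorion removal. Activity was fitted upward relative to DMSO controls at 0.64% (vol/vol).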
row,Compound,outcome
1,CC1=C(C)S(=O)(=O)CCS1(=O)=O,inactive
2,Cc1cn([C@H]2C=C[C@@H](CO)O2)c(=O)[nH]c1=O,inactive
3,O=C(N[C@@H](c1ccccc1)[C@@H]1CCCCN1)c1cccc(C(F)(F)F)c1Cl,inactive
4,CCCCC(CC)COP(=O)(OCC(CC)CCCC)OCC(CC)CCCC (stereo not given),inactive
5,COC(=O)CCCC(=O)OC,inactive
6,CCCCCCCCCCCCCCCCO,inactive
7,CC(N)=O,inactive
8,CCCCCCC(CCCCCCCCCCC(=O)OCC(COC(C)=O)OC(C)=O)OC(C)=O (stereo not given),inactive
9,C=CCCCCCCCCCCCC,inactive
10,CC(=O)S[C@H](C(=O)N[C@H]1Cc2ccccc2[C@H]2CCC[C@@H](C(=O)O)N2C1=O)C(C)C,inactive
11,CCCCCCC(C=O)=Cc1ccccc1,inactive
12,CCCCc1nc2cccnc2n1Cc1ccc(-c2ccccc2-c2nnn[nH]2)cc1,inactive
13,CC(C)c1cccc(C(C)C)c1NC(=O)NS(=O)(=O)c1cc(C(C)(C)O)co1,inactive
14,CC(C)(C)c1ccccc1,inactive
15,O=C(NS(=O)(=O)/C=C/c1cccs1)c1ccc(F)cc1Br,inactive
16,CC1(C)C(=O)NC(=O)N1CO,inactive
17,CC(=O)[C@@]1(O)CC[C@H]2[C@@H]3CCC4=CC(=O)CC[C@]4(C)[C@H]3CC[C@@]21C,inactive
18,CS(=O)(=O)c1ccc([C@@H](C[C@H]2CCC(=O)C2)C(=O)Nc2cnccn2)cc1Cl,inactive
19,CO[C@@H]1COCC[C@@H]1N[C@@H]1CC[C@@](C(=O)N2CCc3ncc(C(F)(F)F)cc3C2)(C(C)C)C1,inactive
20,CN(C)CCCN(C)CCCN(C)C,inactive
21,CN(C)C(=O)NC1(c2ccccc2)CCN(CC[C@@]2(c3ccc(F)c(F)c3)CN(C(=O)c3ccccc3)CCO2)CC1,inactive
22,NC(=Nc1ccccc1)Nc1ccccc1,inactive
23,COc1ccc(OC(F)(F)F)cc1CN[C@H]1CCCN[C@H]1c1ccccc1,inactive
24,O=[Si]=O,inactive
25,Cc1cc(SC2=C(O)C[C@@](CCc3ccc(N)cc3)(C(C)C)OC2=O)c(C(C)(C)C)cc1CO,inactive
26,CCCCCCCCCC[N+](C)(C)[O-],inactive
27,O=C(O)c1cccnc1,inactive

# Assay: Tanguay_ZF_120hpf_CFIN_legacy: (Legacy) Oregon State University Tanguay Lab 120 Hour Post-fertilization zebrafish Assay for Caudal Fin Malformation (AID 2283649)
# How it was run: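 Binary brightfield scoring of caudal fin defects at 120 hpf after static, light-shielded exposure at 28C from 6 hpf. Tropical 5D embryos, chorion removed with pronase at 4 hpf, final DMSO 0.64%.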
row,Compound,outcome
1,O=C(N[C@@H](c1ccccc1)[C@@H]1CCCCN1)c1cccc(C(F)(F)F)c1Cl,inactive
2,CCCCC(CC)COP(=O)(OCC(CC)CCCC)OCC(CC)CCCC (stereo not given),inactive
3,COC(=O)CCCC(=O)OC,inactive
4,CCCCCCCCCCCCCCCCO,inactive
5,CCCCCCC(CCCCCCCCCCC(=O)OCC(COC(C)=O)OC(C)=O)OC(C)=O (stereo not given),inactive
6,CCCCc1nc2cccnc2n1Cc1ccc(-c2ccccc2-c2nnn[nH]2)cc1,inactive
7,CC(C)c1cccc(C(C)C)c1NC(=O)NS(=O)(=O)c1cc(C(C)(C)O)co1,inactive
8,CC(C)(C)c1ccccc1,inactive
9,O=C(NS(=O)(=O)/C=C/c1cccs1)c1ccc(F)cc1Br,inactive
10,CC(=O)O[C@]1(C(C)=O)CC[C@H]2[C@@H]3C=C(Cl)C4=CC(=O)[C@@H]5C[C@@H]5[C@]4(C)[C@H]3CC[C@@]21C,inactive
11,CC(=O)[C@@]1(O)CC[C@H]2[C@@H]3CCC4=CC(=O)CC[C@]4(C)[C@H]3CC[C@@]21C,inactive
12,CS(=O)(=O)c1ccc([C@@H](C[C@H]2CCC(=O)C2)C(=O)Nc2cnccn2)cc1Cl,inactive
13,CO[C@@H]1COCC[C@@H]1N[C@@H]1CC[C@@](C(=O)N2CCc3ncc(C(F)(F)F)cc3C2)(C(C)C)C1,inactive
14,OCC(CO)n1cnc(-c2ccc(F)cc2)c1-c1ccnc(Oc2ccccc2)n1,inactive
15,CN(C)CCCN(C)CCCN(C)C,inactive
16,CN(C)C(=O)NC1(c2ccccc2)CCN(CC[C@@]2(c3ccc(F)c(F)c3)CN(C(=O)c3ccccc3)CCO2)CC1,inactive
17,NC(=Nc1ccccc1)Nc1ccccc1,inactive
18,COc1ccc(OC(F)(F)F)cc1CN[C@H]1CCCN[C@H]1c1ccccc1,inactive
19,O=[Si]=O,inactive
20,Cc1cc(SC2=C(O)C[C@@](CCc3ccc(N)cc3)(C(C)C)OC2=O)c(C(C)(C)C)cc1CO,inactive
21,CCCCCCCCCC[N+](C)(C)[O-],inactive
